Test results: PubChem BioAssay (EPA / NIEHS)
Records with an inconclusive call do not appear. The source made the active and inactive calls. How the source made its calls, unless noted: active means hit-call score of the fitted dose curve at least 0.9, where 1 is the maximum; inactive means score below 0.9.

Experiments:
[1] = CCTE_Mundy_HCI_Cortical_NOG_BPCount: CCTE's Neurite Outgrowth Assay in rat cortical cells for Branch Point Count, Mundy Lab (AID 2284237);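 on AC50: branch points counted about two days after chemical exposure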
Outline: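 Measured 50.33 h after dosing, this morphology endpoint uses rat primary cortical cultures labelled for betaIII-tubulin. Branch points are quantified by high-content imaging, with DMSO as negative control and baseline.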

[2] = CCTE_Mundy_HCI_hNP1_Casp3_7: CCTE's Caspase-Glo 3/7 Assay in human neuroprogenitor cells for Apoptosis, Mundy Lab (AID 2284240)
Outline: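 Luminescent caspase-3/7 readout, 26.5 h post-dose, in human neural progenitor cells from WA09 embryonic stem cells. Cells grew 40–44 h at 37 °C, 5% CO2 before chemical addition. Activity analysed as signal increase over DMSO baseline.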

[3] = CCTE_Mundy_HCI_hNP1_CellTiter: CCTE's Cell Titer-Glo 2 Assay in human neuroprogenitor cells for Viability, Mundy Lab (AID 2284241; active means hit-call score of the fitted dose curve at least 0.9, where 1 is the maximum)
Outline: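 Viability read as luminescent ATP content (CellTiter-Glo, 30 min room temperature) twenty-four hours after dosing, relative to DMSO. Cells: WA09-derived hNP1 neuroprogenitors on poly-L-ornithine/laminin, plated 40 to 44 hours before chemical.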

[4] = CCTE_Mundy_HCI_Cortical_Synap_Neur_Matur_NeuronCount: CCTE's Synaptogenesis and Neurite Maturation Assay in rat cortical cells for Neuron Count, Mundy Lab (AID 2284242; active means hit-call score of the fitted dose curve at least 0.9, where 1 is the maximum;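 on AC50: neuron number from Hoechst nuclei and MAP2 staining by high-content imaging; hits reduce neuron count versus DMSO baseline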)
Method: CCTE_Mundy_HCI_Cortical_Synap&Neurite_Matur is a multiplexed, cell-based-readout assay that uses rat primary cortical cells with measurements taken at 288.33 hours after chemical dosing in a microplate: 96-well plate.CCTE_Mundy_HCI_Cortical_Synap_Neur_Matur_NeuronCount is one of eight components of the CCTE_Mundy_HCI_Cortical_Synap&Neurite_Matur assay. It measures cell viability related to number of neurons using High Content Imaging of fluorescently labelled markers.[…] Using a type of morphology reporter, loss -of-signal activity can be used to understand developmental effects.
Cells are plated onto 96 well plates and allowed 2 hr for attachment to the substrate. At days in vitro (DIV) 5, Cytosine Arabinoside (AraC) is added to arrest glial cell growth. Chemicals are dosed and a media change is performed at DIV 7 of differentiation and is continued through DIV 12 when the experiment is terminated. Cells are fixed with […] and Hoechst Dye. Cells are stained using Millipore Mouse anti-MAP2MAB3418 (1:800) and Millipore Rabbit anti-Synaptophysinsc-1750 (1:250) primary antibodies and Alexa Fluor-488 goat anti-mouse and AlexaFluor-546 goat anti-rabbit secondary antibodies to label neuronal cell nuclei, synapses and neurites. A Cellomics ArrayScan VTi HCS Reader is used for automated image acquisition and analysis of neurite outgrowth.

[5] = CCTE_Mundy_HCI_Cortical_NOG_NeuronCount: CCTE's Neurite Outgrowth Assay in rat cortical cells for Neuron Count, Mundy Lab (AID 2284236; active means hit-call score of the fitted dose curve at least 0.9, where 1 is the maximum;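 further: neurons counted by imaging betaIII-tubulin and Hoechst stained cortical cells; cells exposed to compound for about 48 hours before fixation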)
Outline: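 Read-out: neuron number by high-content imaging of betaIII-tubulin (Alexa Fluor-488) and Hoechst-labelled rat primary cortical cells.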

[6] = TAMU_PeakParms_SingleDonor1434_QT: Texas A&M University (TAMU) 1.5-hr Human Induced Pluripotent Stem Cell (iPSC)-derived Cardiomyocytes Calcium (Ca+2) Flux Assay for Cardiotoxicity: QT (decay-rise ratio) (AID 2284235; active means hit-call score of the fitted dose curve at least 0.9, where 1 is the maximum)
Outline: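 iPSC-derived cardiomyocytes (single donor 1434) dosed at 0.2, 1, 10, 100 uM final in 0.5% DMSO, 90 min at 37C. Ca2+ flux fluorescence decay/rise ratio; EC05 (5% increase versus DMSO) as POD, excluding beat-arrest and severe-notch data.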

[7] = read-out: Collagen I, COL1A1 (gene 1277); assay: BSK_MyoF_CollagenI: BioMAP Diversity Plus: MyoF Assay for Collagen I Biomarker Activity (AID 2284238); conditions: primary human lung fibroblasts
Outline: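 Lung fibroblasts (human primary) dosed, 24 h; Collagen I by ELISA; positive-direction fit vs DMSO control. Parallel SRB total-protein staining (0.1% SRB, 10% TCA fixation, 560 nm) flags overt cytotoxicity.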

[8] = read-out: Collagen III, COL3A1 (gene 1281); assay: BSK_MyoF_CollagenIII: BioMAP Diversity Plus: MyoF Assay for Collagen III Biomarker Activity (AID 2284239); conditions: primary human lung fibroblasts
Outline: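 ELISA read-out of collagen III from human lung fibroblasts after 24 h of chemical treatment. The DMSO control served as negative control and baseline, with values fitted in the positive direction.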

[9] = read-out: Interleukin 17F (IL17F), IL17F (gene 112744); assay: BSK_BT_xIL17F: BioMAP Diversity Plus: BT Assay for Interleukin 17F (IL17F) Biomarker Activity (AID 2284243); conditions: primary human B cells with PBMC
Outline: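 Compound was added to co-cultures of human B cells and PBMC. After 24 hours, IL-17F released into the medium was measured with LumineX xMAP technology. Responses were then fitted upward relative to DMSO.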

[10] = read-out: Actin alpha 1 (ACTA1), ACTA1 (gene 58); assay: BSK_MyoF_ACTA1: BioMAP Diversity Plus: MyoF Assay for Actin alpha 1 (ACTA1) Biomarker Activity (AID 2284244); conditions: primary human lung fibroblasts
Outline: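 Human lung fibroblast (MyoF system) cultures dosed with test chemical; alpha-SMA measured by ELISA 24 h after dosing, normalized to DMSO control. Cytotoxicity tracked in parallel cultures by SRB total-protein staining.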

CSC(=O)c1cccc2nnsc12
outcome [1]: inactive
outcome [2]: inactive
outcome [3]: inactive

CCCN(CCC)C(=O)SCC
outcome [2]: inactive
outcome [3]: inactive

S=C([S-])NCCNC(=S)[S-].[Mn+2]
outcome [2]: inactive
outcome [4]: inactive

C#CCOC(=O)[C@@H](C)Oc1ccc(Oc2ncc(Cl)cc2F)cc1
outcome [5]: inactive
outcome [1]: inactive
outcome [2]: inactive
outcome [3]: inactive
outcome [4]: inactive

CCN(CC)C(=O)c1cccc(C)c1
outcome [5]: inactive
outcome [1]: inactive
outcome [2]: inactive
outcome [3]: inactive
outcome [4]: inactive

CC1(C)C(C=C(Cl)Cl)C1C(=O)OCc1cccc(Oc2ccccc2)c1 (stereo unspecified)
outcome [6]: inactive
AC50 [5]: 78.4 µM (active)
AC50 [1]: 84.5 µM (active)
outcome [2]: inactive
outcome [3]: inactive
AC50 [4]: 5.69 µM (active)

CC(=O)[C@H]1CC[C@H]2[C@@H]3CCC4=CC(=O)CC[C@]4(C)[C@H]3CC[C@]12C
outcome [6]: inactive

c1ccc2[nH]c(-c3cscn3)nc2c1
outcome [6]: inactive

CC(C)(c1ccc(O)cc1)c1ccc(O)cc1
outcome [6]: inactive
outcome [5]: inactive
outcome [4]: inactive

O=C(O)c1ccccc1
outcome [6]: inactive
outcome [5]: inactive
outcome [1]: inactive
outcome [2]: inactive
outcome [3]: inactive

COCCO
outcome [7]: inactive
outcome [8]: inactive
outcome [9]: inactive
outcome [10]: inactive

S=C(S)NCCNC(=S)S.[Mn+2].[S-]C([S-])=NCCN=C([S-])[S-].[Zn+2]
outcome [1]: inactive
outcome [2]: inactive

Cc1nn(C)c(Oc2ccccc2)c1C=NOCc1ccc(C(=O)OC(C)(C)C)cc1
AC50 [5]: 0.327 µM (active)
AC50 [1]: 0.014 µM (active)
AC50 [2]: 8.5 µM (active)
AC50 [4]: 0.00225 µM (active)

CCC(C)OC(=O)N1CCCCC1CCO (stereo unspecified)
outcome [7]: inactive
outcome [8]: inactive
outcome [9]: inactive
outcome [10]: inactive

N#CSCSc1nc2ccccc2s1
AC50 [7]: 5.73 µM (active)
AC50 [8]: 5.71 µM (active)
AC50 [9]: 4.93 µM (active)
AC50 [10]: 4.21 µM (active)
